Data taken from PubChem BioAssay AID504840 (Johns Hopkins Ion Channel Center, 2011).
Hit rate of the full screen: of about 1,500 compounds, about 890 (59%) were called active.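 Rule for the calls: active = inhibition of the choline-evoked signal at any tested dose together with a fitted dose-response curve; inactive = no inhibition at any dose or no curve.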 So high a share suggests a set chosen from earlier hits. Only a sample is shown. Results with a measured potency or affinity are listed apart.

The molecules below were run against High affinity choline transporter 1 (Homo sapiens) (UniProt Q9GZV3) (assay: CHT inhibitors, dose response, cell-based, 5-point CRC, membrane potential dye (AID 504840)). Conditions: HEK293-CHT, choline-induced depolarization, CHT with LV-to-AA double alanine mutation; series mostly up to 37 µM.
Sequence of High affinity choline transporter 1 (Homo sapiens) (Q9GZV3 whole entry, looked up): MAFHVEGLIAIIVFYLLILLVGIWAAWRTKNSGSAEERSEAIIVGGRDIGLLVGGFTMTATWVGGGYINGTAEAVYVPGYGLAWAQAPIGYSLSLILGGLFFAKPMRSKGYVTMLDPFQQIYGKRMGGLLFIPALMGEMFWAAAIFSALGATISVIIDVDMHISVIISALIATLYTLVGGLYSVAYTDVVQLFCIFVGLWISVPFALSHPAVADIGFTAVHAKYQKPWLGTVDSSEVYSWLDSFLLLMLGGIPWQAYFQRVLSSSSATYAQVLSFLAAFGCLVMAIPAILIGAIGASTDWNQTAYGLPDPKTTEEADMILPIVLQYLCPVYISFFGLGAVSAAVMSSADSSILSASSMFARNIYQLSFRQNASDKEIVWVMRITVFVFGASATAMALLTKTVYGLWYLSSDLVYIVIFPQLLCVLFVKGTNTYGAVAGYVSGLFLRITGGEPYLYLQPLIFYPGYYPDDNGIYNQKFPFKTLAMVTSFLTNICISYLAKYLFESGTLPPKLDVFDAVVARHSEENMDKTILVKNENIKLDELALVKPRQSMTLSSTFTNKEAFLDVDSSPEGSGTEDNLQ

outcome, inactive:
C/C(=N\NC(=O)c1ccccc1O)C1C(=O)c2ccccc2C1=O, COC(=O)C1CN(C(=O)C(C)Oc2ccccc2Cl)c2ccccc2O1 (configuration not stated), CC(NC(=O)Cn1nc(-c2ccccc2)c2ccccc2c1=O)c1ccccc1 (configuration not stated), O=c1c2cc(Br)ccc2nc(-c2cccc(C(F)(F)F)c2)n1O, CCn1c(SCC(=O)N=Nc2c(O)[nH]c3ccccc23)nc2ccccc21, OC(CNCC#Cc1ccccc1)c1ccccc1 (configuration not stated), Cc1ccc(N2CCN(C(=O)C3CCCN(c4ncnc5c4nc4n5CCCCC4)C3)CC2)c(C)c1 (configuration not stated), COc1ccc(Cl)cc1NC(=O)C1CCCN(c2ncnc3c2nc2n3CCCCC2)C1 (configuration not stated), O=C(Nc1cc(F)ccc1F)C1CCCN(c2ncnc3c2nc2n3CCCCC2)C1 (configuration not stated), O=C(C1CCCN(c2ncnc3c2nc2n3CCCCC2)C1)N1CCN(c2cccc(Cl)c2)CC1 (configuration not stated), O=C(c1cccs1)C1C(c2ccc(Br)cc2)NC(=S)NC1(O)C(F)(F)F (configuration not stated), COc1ccc(Cl)c2sc(N(CCN(C)C)C(=O)c3ccc4c(c3)OCCO4)nc12, Cc1[nH]n(-c2ccccc2)c(=O)c1N=Nc1c(O)cc(S(=O)(=O)N(C)C)c2ccccc12, COc1cccc(N2CCN(c3ncnc4c3[nH]c3ccc(F)cc34)CC2C)c1 (configuration not stated), COCCNc1c2c(nc3c(-c4ccccc4)c(C)nn13)CCCC2, CN1CCN(Cc2ccc(Sc3ccc(Cl)cc3)c([N+](=O)[O-])c2)CC1, CCOC(=O)N1CCN(C(=O)CCCn2c(=S)[nH]c3ccc(Br)cc3c2=O)CC1, CC1=NN(C(=O)c2ccc(Br)cc2)C(O)(C(F)(F)OC(F)(F)F)C1 (configuration not stated), O=C(Nc1ccccc1O)c1ccccc1O, CCc1nc(NCc2ccccn2)c2oc3ccccc3c2n1, O=C1c2ccccc2C(=O)c2c(Nc3ccc(CCO)cc3)ccc(O)c21, COc1cc(C(CCN2CCCC(C)C2)c2c(OC)cc(OC)c3c(-c4ccccc4)cc(=O)oc23)cc(OC)c1OC (configuration not stated), O=C(CCCSc1nc2ccccc2[nH]1)N1CCN(c2ccccc2)CC1, Cc1cc(C)nc(SCc2cc(=O)c(OC(=O)c3ccc(S(=O)(=O)N4CCCC4)cc3)co2)n1, CN1CCN(c2ccc(S(=O)(=O)N3CCCCC3)cc2NC(=O)CSCc2ccccc2)CC1, CC(C)[C@H](NC(=O)c1ccccc1)C(=O)OCC(=O)c1ccc2c(c1)NC(=O)CO2, O=C(CCl)N(c1ccc(Cl)cc1)c1c[nH]c2ccccc12
